Data taken from ChEMBL document CHEMBL4513141, “CO-ADD screening of NIH (USA) - Clinical Collection” (2021).
Measured potencies and affinities stand elsewhere.

Assays:
Klebsiella pneumoniae = settings: Concentration 20 uM; ASSAY_TEST Inhibition of Bacterial Growth; detection method Absorption (OD600); MEDIA CAMHB; plate type 384well; NBS; CORNING #3640; time 18 hr
Candida albicans = settings: 20 µM
Cryptococcus neoformans = settings: Concentration 20 uM; ASSAY_TEST Inhibition of Fungal Growth; detection method Resazurin; Absorption (OD600-OD570); plate type 384well; NBS; CORNING #3640

Structure (SMILES)	Inhibition (Klebsiella pneumoniae) [%]	Inhibition (Candida albicans) [%]	Inhibition (Cryptococcus neoformans) [%]
CC12CCC(=O)C=C1CCC1C2CCC2(C)C1CCC2(O)C(=O)CO (stereo not given)	8.14	3.12	-0.13
CCN1CCC[C@H]1CNC(=O)c1c(O)c(Cl)cc(Cl)c1OC [RACLOPRIDE]	6.89	2.44	1.03
COc1ccccc1N1CCN(CCCNc2cc(=O)n(C)c(=O)n2C)CC1.Cl [URAPIDIL HYDROCHLORIDE]	17.15	3.19	-6.92
Cc1nccn1CC1CCc2c(c3ccccc3n2C)C1=O (stereo not given) [ONDANSETRON]	11.11	4.72	-0.32
NC(N)=Nc1nc(CSCC/C(N)=N/S(N)(=O)=O)cs1 [FAMOTIDINE]	2.4	3.01	-2.8
O=C(CCNNC(=O)c1ccncc1)NCc1ccccc1 [NIALAMIDE]	13.86	4.06	-3.3
CCc1cccc2c3c([nH]c12)C(CC)(CC(=O)O)OCC3 (stereo not given) [ETODOLAC]	6.96	1.19	-2.08
COc1ccc2[nH]c([S+]([O-])Cc3ncc(C)c(OC)c3C)nc2c1 (stereo not given) [OMEPRAZOLE]	7.63	27	-26.65
CCCNCC(O)COc1ccccc1C(=O)CCc1ccccc1 (stereo not given) [PROPAFENONE]	6.97	0.01	-5.76
CC(C)(C)NCC(O)c1ccc(O)c(CO)c1.CC(C)(C)NCC(O)c1ccc(O)c(CO)c1.O=S(=O)(O)O (stereo not given) [ALBUTEROL SULFATE]	17.78	3.1	-3.67
